Calls of active or inactive are those of the source.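 The calls were made as follows, unless noted: active = mean inhibition above 46.5%, the solvent-only control mean plus 3 SD; inactive = the rest.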

The subject of test [1] is transactivating tegument protein VP16 (Human herpesvirus 1). In words: compounds suppressing VP16-driven luciferase signal – cell-based, luminescence, single concentration, counter-screen for SRC2 inhibitor project (AID 652007; in the data active = inhibition above about 36%). Conditions: cell-based VP16 transactivation luciferase reporter, at 8.9 µM, hits give high values.
The target in test [2] is Nuclear receptor coactivator 2 (Homo sapiens) (UniProt Q15596). The experiment in a line: inhibition of GAL4-SRC2 driven luciferase expression – cell-based, luminescence, HEK293, triplicate, confirmation (AID 652008).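 Also: 0% = DMSO-treated cells and 100% = Gossypol at 36 µM.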 Conditions: HEK293 GAL4-SRC2 luciferase reporter, at 8.9 µM, hits give high values.
Chain of Nuclear receptor coactivator 2 (Homo sapiens) (Q15596 whole entry, looked up, the tested form may be a part): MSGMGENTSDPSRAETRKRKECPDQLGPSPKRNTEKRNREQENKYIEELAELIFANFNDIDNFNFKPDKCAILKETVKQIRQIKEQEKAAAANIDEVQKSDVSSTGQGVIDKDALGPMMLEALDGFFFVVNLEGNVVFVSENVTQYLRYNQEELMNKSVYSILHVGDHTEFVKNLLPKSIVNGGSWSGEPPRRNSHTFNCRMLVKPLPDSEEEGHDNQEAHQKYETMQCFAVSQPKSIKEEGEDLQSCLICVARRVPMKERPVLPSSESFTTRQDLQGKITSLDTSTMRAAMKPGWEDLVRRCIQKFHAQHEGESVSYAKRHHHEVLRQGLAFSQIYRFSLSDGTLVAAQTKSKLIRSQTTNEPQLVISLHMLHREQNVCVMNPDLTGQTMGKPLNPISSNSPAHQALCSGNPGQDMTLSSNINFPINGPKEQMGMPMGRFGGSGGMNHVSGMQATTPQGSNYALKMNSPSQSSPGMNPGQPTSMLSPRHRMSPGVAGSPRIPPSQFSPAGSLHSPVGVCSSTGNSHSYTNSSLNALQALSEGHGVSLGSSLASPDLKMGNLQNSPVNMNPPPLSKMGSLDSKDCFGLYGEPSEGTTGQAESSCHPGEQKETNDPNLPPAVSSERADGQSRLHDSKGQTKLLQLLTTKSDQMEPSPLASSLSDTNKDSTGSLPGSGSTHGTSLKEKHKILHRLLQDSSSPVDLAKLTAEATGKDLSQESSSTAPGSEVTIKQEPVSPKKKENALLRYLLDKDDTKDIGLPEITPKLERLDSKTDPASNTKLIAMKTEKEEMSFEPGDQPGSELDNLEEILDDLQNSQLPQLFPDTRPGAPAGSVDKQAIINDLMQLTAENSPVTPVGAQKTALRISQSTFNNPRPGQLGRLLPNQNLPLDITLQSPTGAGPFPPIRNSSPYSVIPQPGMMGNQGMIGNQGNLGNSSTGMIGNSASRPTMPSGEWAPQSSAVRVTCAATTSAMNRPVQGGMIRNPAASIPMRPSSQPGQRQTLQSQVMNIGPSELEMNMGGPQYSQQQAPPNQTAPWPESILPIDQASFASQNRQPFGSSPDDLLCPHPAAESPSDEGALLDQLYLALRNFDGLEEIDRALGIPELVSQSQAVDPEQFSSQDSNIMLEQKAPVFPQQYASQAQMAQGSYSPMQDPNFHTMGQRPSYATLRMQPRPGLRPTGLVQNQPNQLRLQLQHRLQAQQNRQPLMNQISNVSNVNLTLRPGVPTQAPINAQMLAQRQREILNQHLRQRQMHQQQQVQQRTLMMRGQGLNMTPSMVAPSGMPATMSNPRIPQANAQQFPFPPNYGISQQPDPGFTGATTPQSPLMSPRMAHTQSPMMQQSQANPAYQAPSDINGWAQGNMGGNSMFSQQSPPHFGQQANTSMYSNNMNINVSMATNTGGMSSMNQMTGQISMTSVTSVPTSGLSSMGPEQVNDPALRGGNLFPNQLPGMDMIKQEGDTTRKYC

Turning to `COc1ccc(C)cc1Nc1n[n+](-c2ccccc2)c(-c2c(Cl)cccc2Cl)s1`, the inhibition (usually the drop in the measured response relative to a control, in per cent) in test [1] is 19.4% (inactive); in test [2], 22.7% (inactive).

Regarding `c1cc(-c2nnc3n2N=C(c2ccc4c(c2)OCO4)CS3)ccn1`, the inhibition in test [1] was -3.48% (inactive); in test [2], 42.4% (inactive).

Consider `COc1ccc(-c2nnc(SCC(=O)Oc3ccc(C)cc3)o2)cc1`, for which the inhibition in test [1] was -10% (inactive); in test [2] it was -4.18% (inactive).

On to `CCC(=O)Nc1ccc(NC(=O)c2oc3ccccc3c2C)cc1`, for which the inhibition in test [1] is -12.3% (inactive); in test [2] it was 38.1% (inactive).

For the compound `CC(C)COc1ccc(C(=S)N2CCCC2)cc1`, the inhibition is -1.55% (inactive) in test [1] and 40.6% (inactive) in test [2].

As for `O=C(c1ccc(Cl)cc1)C(CN1CCCC1)c1ccccc1` (stereo not drawn), the values for the inhibition in test [1] and in test [2] were 26.1% (inactive) and 53.9% (active), respectively.

With `Cc1nnc(SCc2nc3sc(C(=O)O)c(C)c3c(=O)[nH]2)s1`, the inhibition is 21.2% (inactive) in test [1] and 9.02% (inactive) in test [2].

As for `CCCCN1C[C@@H](COCc2ccccc2)Oc2cc(F)ccc2S1(=O)=O`, the inhibition in test [1] was -1.24% (inactive); in test [2] it was 11.9% (inactive).

Turning to `C[n+]1ccccc1/C=C/c1ccccc1Cl`, the figures for the inhibition in test [1] and in test [2] were -18.2% (inactive) and -7.01% (inactive), respectively.

On to `COc1cc(/C=N/NC(=O)c2ccc(COc3cc(C)ccc3C(C)C)cc2)cc(OC)c1O`, for which the inhibition in test [1] is -2.59% (inactive); in test [2], 62.9% (active).

`CCN(CC)c1nc(C=Cc2ccc(N(C)C)cc2)c2nccnc2n1`: the inhibition in test [1] is 17.1% (inactive); in test [2], 21.8% (inactive).

Regarding `C=CCn1nc(C(=O)N2CCOCC2)cc1-c1sc(NC(=O)c2ccccc2)nc1C`, the inhibition in test [1] is -15.6% (inactive); in test [2] it was 24.6% (inactive).

`CSCC[C@H](NC(=O)c1cc([N+](=O)[O-])ccc1Cl)c1nc2ccccc2[nH]1`: the inhibition in test [1] is -0.37% (inactive); in test [2], 19% (inactive).

As to `C[C@@H]1CCN(C2CC2)S(=O)(=O)c2ccc(N3CCC[C@H]3C)cc2O1`, the figures for the inhibition in test [1] and in test [2] were -8.49% (inactive) and -6.67% (inactive), respectively.

In the case of `COc1ccc(OC)c(NC(=O)COC(=O)CCCN=C2NS(=O)(=O)c3ccccc32)c1`, the inhibition is -0.67% (inactive) in test [1] and -10.3% (inactive) in test [2].

For `O=C(/C=C/c1cn(-c2ccccc2)nc1-c1cccnc1)c1ccco1`, the inhibition in test [1] was 29.5% (inactive); in test [2], 39.6% (inactive).

`CSc1nnc(NC(=O)c2nc(S(=O)(=O)Cc3ccc(C)cc3)ncc2Cl)s1`: the inhibition in test [1] was 36.7% (active); in test [2], 55.7% (active).

On to `CN(Cc1ccccc1F)C(=O)C1CCC(CNS(=O)(=O)c2cccc3cccnc23)CC1` (stereo not drawn), for which the figures for the inhibition in test [1] and in test [2] were 3.95% (inactive) and -2.23% (inactive), respectively.

`O=c1[nH]c2ccc(Br)cc2c(=O)o1`: the inhibition was 44.5% (active) in test [1] and 34.9% (inactive) in test [2].

Consider `C=C(C)C(=O)OC1(C(F)(F)F)Oc2cc(C)ccc2NC1=O` (stereo not drawn), for which the inhibition in test [1] is -6.48% (inactive); in test [2] it was 17.5% (inactive).

In the case of `CN(Cc1ccc(Cl)s1)C(=O)CCl`, the values for the inhibition in test [1] and in test [2] were 14.2% (inactive) and 22% (inactive), respectively.

Turning to `CNc1ccccc1C(=O)OC(C)C(=O)Nc1ccc(Cl)cn1` (stereo not drawn), the inhibition in test [1] is -10.2% (inactive); in test [2] it was 20.9% (inactive).

Turning to `CCOc1ccc(-n2nc3ccc(N)cc3n2)cc1`, the results for the inhibition in test [1] and in test [2] were -14.3% (inactive) and 66% (active), respectively.

`Cc1c([N+](=O)[O-])cnc(Sc2ccccc2)c1[N+](=O)[O-]`: the inhibition is 3.41% (inactive) in test [1] and 16.7% (inactive) in test [2].

Turning to `Cc1cccc(NC(=O)Nc2ccc(Cl)c(Cl)c2)n1`, the inhibition in test [1] was -83.6% (inactive); in test [2] it was -16.7% (inactive).

In the case of `COC(=O)[C@]12C[C@H](CC(=O)N3CCCC3)C(=O)N(CCC3=CCCCC3)C1=C[C@H](C(C)C)O[C@@H]2C1CC1`, the inhibition in test [1] is -0.66% (inactive); in test [2], -19.4% (inactive).

For the compound `CC1CC(C)(C)Nc2ccc(OC(=O)c3ccco3)cc21` (stereo not drawn), the inhibition in test [1] was -46.6% (inactive); in test [2], 46.8% (active).

With `Cc1ccc(C(=O)NCc2cccc(C(F)(F)F)c2)cc1S(=O)(=O)N1CCCCC1`, the inhibition was -7.82% (inactive) in test [1] and -8.4% (inactive) in test [2].

On to `COc1cccc(C(=O)c2sc(NC(C)C)nc2N)c1`, for which the inhibition in test [1] was 6.6% (inactive); in test [2], 57.2% (active).

`CC(C)c1ccc(/C=C2\CC/C(=C\C=N\N(C)C)C2=O)cc1`: the inhibition is -56.7% (inactive) in test [1] and -2.89% (inactive) in test [2].

For the compound `COc1ccc(/C=C2\SC(=S)N(CCCC(=O)N3CCN(C)CC3)C2=O)cc1`, the inhibition is -11.9% (inactive) in test [1] and 2.68% (inactive) in test [2].

For the compound `CCOc1cc(NC(=S)NCc2ccco2)c(OCC)cc1NC(=O)CC`, the inhibition in test [1] was -10.4% (inactive); in test [2] it was -9.88% (inactive).

Take `Cc1ccc2cccc(NS(=O)(=O)c3ccccc3)c2n1`: the values for the inhibition in test [1] and in test [2] were 75.5% (active) and -19.5% (inactive), respectively.

As to `Cc1nc(SCc2cccc(C(=O)O)c2)nc2c1CCCC2`, the values for the inhibition in test [1] and in test [2] were 4.6% (inactive) and 56.6% (active), respectively.

The values above are taken from PubChem BioAssay.
